# LGR2 antag – inhibitors of bursicon-induced LGR2 CRE-luciferase signal, primary screen, cell-based, HEK293, CRE-luciferase reporter, bursicon stimulation; 0.35% of 380,000 active; bursicon-stimulated, 4 h; inhibition, % at 9.99 µM; Drosophila bursicon receptor LGR2 (rickets);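 active = drop in luminescence signal, shown as inhibition above about 50% in the replicate tests, limit read from the data, passing the limit was not always enough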;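 note: agonist challenge used bursicon conditioned medium at about half maximal strength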
# aDG glyco up – activators of alpha-DG glycosylation, primary screen, uHTS, Pro5-aDG cells, AlphaScreen; alpha-DG glycosylation AlphaScreen (IIH6); 0% Pro5, 100% B10-LARGE cell signal; activation, % at 10 µM; AID 624168, 2012; 0.22% of 360,000 active;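 active = activation of at least 8% versus controls, or a plate z-score of at least 8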;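 note: Pro5 are CHO cells carrying HIG-tagged alpha-DG that lacks glycosylation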
# EBV LMP1 NFkB – EBV LMP1-driven NF-kappaB luciferase reporter inhibitors, primary screen, cell-based, luminescence, single point; LMP1-induced NF-kappaB luciferase reporter cells; inhibition, % at 12.5 µM; 0.69% of 350,000 active; in the data active = inhibition above about 41%;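 note: 0% = neutral control wells and 100% = reference inhibitor control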
# TROY signal inh – inhibitors of TROY-driven NF-kB signaling, primary screen, Q293 LMP1-TROYcd cells, NF-kB luciferase, uHTS | Q293 LMP1-TROYcd NF-kB luciferase reporter, 4 h | inhibition, % at 10 µM | 0.98% of 360,000 active | AID 1347056, 2019;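 active = compounds whose plate-normalised and pattern-corrected inhibition of the luciferase reporter signal at the single screening dose is 50% or more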
# TWEAK-Fn14 inh – inhibitors of TWEAK-Fn14 signaling, primary screen, luciferase reporter cells, uHTS | TWEAK-stimulated Fn14 reporter cells, luciferase luminescence, 8 h | inhibition, % at 10 µM | 2% of 360,000 active; in the data active = inhibition above about 50%
# HSP90 inh – HSP90 inhibitors, primary screen, cell lysate, luminescence; inhibition, % at 5.6 µM; AID 1789, 2009; Rabbit reticulocyte lysate, luciferase refolding luminescence, 3 h; 0.91% of 290,000 active;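 active = inhibition above the screen-wide mean plus 3 SD, computed separately per campaign, cut at about 16% in these data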;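 note: 0% = DMSO wells and 100% = 60 µM geldanamycin wells; inhibitors lower the luminescence because luciferase stays unfolded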
# * hit, by the source's call; · = no result shown. Only some compounds are listed: those with a hit (about 2.6% of all), similar ones and a draw of the others.
SMILES,LGR2 antag,aDG glyco up,EBV LMP1 NFkB,TROY signal inh,TWEAK-Fn14 inh,HSP90 inh
O=C(c1noc2c1CCCCC2)N1CCOCC1,2,0,-12,-2,-14,3
COCCNC(=O)C[C@@H]1C=C[C@H](NS(=O)(=O)c2ccc(C)cc2)[C@@H](CO)O1,-10,·,·,·,·,·
COc1ccccc1CN(C)C[C@@H]1OCc2cnnn2CCCC(=O)N([C@H](C)CO)C[C@@H]1C,5,·,·,·,·,·
CCn1c(NCc2cccc(OC)c2OC)nc2ccccc21,·,0,-21,-52,60*,-1
C[C@@H]1CN([C@@H](C)CO)C(=O)c2cc(-c3ccncc3)cnc2O[C@H]1CN(C)C(=O)C1CC1,8,·,·,·,·,·
CC(C)c1ccc(/C=C/C(=O)O)cc1,3,0,0,-13,2,9
O=C(Nc1ccc2c(c1)OCO2)N[C@H]1CC[C@H](CCNC(=O)C2CC2)O[C@H]1CO,3,·,·,·,·,·
O=C(C[C@H]1CC[C@H](NC(=O)C2CCC2)[C@H](CO)O1)NCc1ccccc1Cl,8,·,·,·,·,·
Nc1nc(SCC(=O)Nc2ccc(C(F)(F)F)cc2)[nH]c(=O)c1NC(=O)c1ccc(F)c(F)c1,19,0,-1,-4,-1,8
Nc1ncnc(NCc2ccc(F)cc2)c1[N+](=O)[O-],3,0,23,14,60*,2
CO[C@@H]1CN(C)C(=O)c2ccc(NS(=O)(=O)c3ccc(Cl)cc3)cc2OC[C@H](C)N(C(=O)NC(C)C)C[C@@H]1C,-4,·,·,·,·,·
O=C(O)c1ccccc1NC(c1ccccc1)c1ccc2cccnc2c1O (stereo not drawn),21,0,16,-2,-19,·
N#Cc1c(NC(=O)Cn2c(=O)oc3ccccc32)oc(-c2ccccc2)c1-c1ccccc1,14,1,-13,68*,-14,0
NS(=O)(=O)c1cccc(NC(=O)CNC(=O)CC23CC4CC(CC(C4)C2)C3)c1,6,2,6,52*,-1,-1
COCC(=O)N(C)C[C@@H]1Oc2cc(C#C[C@H](C)O)ccc2S(=O)(=O)N([C@H](C)CO)C[C@@H]1C,24,·,·,·,·,·
Cc1cccc(C(=O)Oc2coc(CSc3nnc(NC(=O)C4CC4)s3)cc2=O)c1,14,0,1,25,18,-1
CC(C)CC#Cc1ccc2c(c1)O[C@@H](CN(C)Cc1cccc(F)c1)[C@H](C)CN([C@@H](C)CO)S2(=O)=O,18,·,·,·,·,·
O=C(CSc1n[nH]c(=O)[nH]c1=O)NC1CCCCC1,-20,0,0,-18,-8,17*
O=C1CC(c2ccc(O)c(O)c2)Oc2cc(O)cc(O)c21 (stereo not drawn),14,0,-3,-40,3,·
O=C(N/N=C\c1c(O)ccc2ccccc12)c1ccc(O)cc1,16,0,35,1,-2,-4
O=C(Nc1cccc2ccccc12)N(CCO)C1CCS(=O)(=O)C1 (stereo not drawn),-1,0,-4,51*,64*,-4
O=S(=O)(c1cccc(F)c1)N1CC[C@@H]2[C@H](CO)Nc3ccc(-c4cccc(F)c4)cc3[C@@H]21,-6,·,·,·,·,·
CC(C)c1ccc(CC(=O)N2CCC2(C)C(=O)Nc2ccc3c(c2)OCO3)cc1 (stereo not drawn),-8,0,·,4,-11,·
CCNC(=O)C[C@@H]1CC[C@H]2[C@@H](COC[C@H](O)CN2Cc2ccccc2F)O1,0,·,·,·,·,·
COc1ccc2c3c(n(C)c2c1)[C@@H](CO)N(Cc1ccccc1OC)CC31CCN(C(=O)C2CC2)CC1,-13,·,·,·,·,·
SMILES,LGR2 antag,aDG glyco up,EBV LMP1 NFkB,TROY signal inh,TWEAK-Fn14 inh,HSP90 inh
C[C@H]1CN([C@@H](C)CO)C(=O)c2cc(-c3ccc(C#N)cc3)cnc2O[C@H]1CN(C)C(=O)Nc1ccc(C(F)(F)F)cc1,-3,·,·,·,·,·
CC1=NN(c2ccccc2)C(=O)/C1=C/C=C/c1ccccc1,2,0,0,27,95*,-3
O=C(CNC(=O)c1ccccc1)NCCCSc1ccccc1,-16,1,-11,-14,5,·
Cc1ccc(Cl)cc1NC(=O)COC(=O)C1CCCC1,·,0,0,-5,3,2
C[C@@H]1CN([C@H](C)CO)C(=O)c2cc(NS(C)(=O)=O)ccc2O[C@H]1CN(C)C(=O)Nc1ccc2c(c1)OCO2,-6,·,·,·,·,·
OC1(c2cccc(C(F)(F)F)c2)CCN(c2ncnc3c2[nH]c2ccc(F)cc23)CC1,·,3.7*,44*,77*,98*,-3
C[C@@H]1CN([C@H](C)CO)C(=O)c2cccc(NC(=O)c3cnccn3)c2O[C@@H]1CN(C)S(=O)(=O)c1ccccc1,6,·,·,·,·,·
CCn1c(SCC(=O)NCC2CCCO2)nnc1-c1c[nH]c2ccccc12 (stereo not drawn),·,0,4,·,63*,-3
COc1ccccc1N1CCN(C(=S)Nc2ccc(F)cc2)CC1,6,0,22,53*,37,13
C[C@@H]1CN([C@H](C)CO)C(=O)Cc2cc(NC(=O)C3CCCCC3)ccc2O[C@H]1CN(C)Cc1ccc(C(=O)O)cc1,5,·,·,·,·,·
C[C@H](CO)N1C[C@H](C)[C@H](CN(C)C(=O)Nc2ccc(C(F)(F)F)cc2)OCCCC[C@H](C)Oc2ccc(NC(=O)NC3CCCCC3)cc2C1=O,55*,·,·,·,·,·
O=C(NC(Nc1ncc(S(=O)(=O)c2ccc([N+](=O)[O-])cc2)s1)(C(F)(F)F)C(F)(F)F)c1ccc(Cl)cc1,·,0,24,53*,47,2
CO[C@H]1CN(C)C(=O)c2cc(NC(C)=O)ccc2OC[C@@H](C)N(C(=O)C2CC2)C[C@@H]1C,-4,·,·,·,·,·
O=C(Nc1nc(-c2ccc(Oc3ccccc3)cc2)cs1)C1=COCCO1,8,1,9,33,62*,2
Cn1c(NCC(O)CO)nc2c1c(=O)n(Cc1ccc(Cl)c(Cl)c1)c(=O)n2C (stereo not drawn),·,0,-3,5,10,2
O=C(Nc1ccc(Cl)cc1)c1ccc2c(=O)n3c(nc2c1)CCCCC3,-46,0,-23,-3,8,-4
CC(=O)N1N=C(c2ccco2)CC1c1cccs1 (stereo not drawn),·,0,-12,-6,11,1
O=[N+]([O-])c1cccc(C=NNC(=S)NC23CC4CC(CC(C4)C2)C3)c1,-59,0,-8,60*,11,·
O=C(c1cnc(N2CCN(c3ccccn3)CC2)c2ccccc12)N1CCN(c2cccc(Cl)c2)CC1,-6,4,29,46,91*,0
Cc1ccc(S(=O)(=O)n2nc(OC(=O)c3ccccc3C)cc2N)cc1,13,0,5,30,57*,-3
Cc1nn2cc(-c3ccc(Cl)cc3)nc2s1,·,1,-12,-5,63*,5

# Assay outcomes from PubChem.
